Activity calls are given as the source filed them. Cut-off read from the data, not from the text of the source, unless noted: active = inhibition above about 80%; inactive = the rest.
Columns and labels:
[1] = hESC survival regulators, cell-based (AID 493140; call rule not given here;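 note: cells exposed to compounds for four days before counting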); settings: human embryonic stem cell survival screen; stronger effect = higher value
[2] = liver-stage malaria parasite growth inhibition, primary screen, cell-based, HepG2, luciferase luminescence, HepG2 viability (AID 624349; in the data active = parasite load remaining mostly below about 12%, no sharp cut-off; inactive = mostly above about 10%;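 note: 100% = mean of DMSO negative control wells on the same plate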); settings: P. berghei liver stage in HepG2, luciferase luminescence, concentration not given here; parasite load remaining: stronger effect = lower value; viability: measured here: HepG2 viability without parasites
[3] = sensitizers of A549 cells to miR-34 induction, primary screen, imaging, A549 dox-inducible miR-34, nuclei and caspase counts (AID 1347080;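 active = compounds whose cell count with miR-34 switched on is under 0.7 times the count with it off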); settings: A549 miR-34 inducible, Hoechst nuclei count, 48 h
[4] = survival rescue of mitochondrial mutant cells in low glucose, primary screen, MELAS cybrids, Rieske KO mouse fibroblasts, CellTiter-Glo (AID 1508586;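 active = mean z-score across replicates of 1.96 or higher in either the MELAS or the Rieske mutant cell line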;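 note: z relative to plate mean and SD of compound and empty wells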)
[5] = LFS_MB_P medulloblastoma growth inhibition, cell-based, chromothripsis tumors, cisplatin or BGB combos (AID 1671449); settings: LFS_MB_P medulloblastoma cells;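 note: cells exposed for 96 hours; 0% = vehicle DMSO and 100% = killing by high DMSO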
[6] = HDN33 neuroblastoma growth inhibition, cell-based, chromothripsis tumors, cisplatin or BGB combos (AID 1671450); settings: HDN33 neuroblastoma cells, stronger effect = higher value;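 note: cells exposed to compound for four days; 0% = vehicle DMSO and 100% = cell killing by high DMSO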
[7] = ICB984 medulloblastoma cell growth inhibition, synergistic combos for chromothripsis tumors, cisplatin or BGB combos (AID 1671451; call rule not given here;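 note: cells exposed for 96 hours before readout; 0% = vehicle DMSO and 100% = killing by high DMSO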); settings: ICB984 medulloblastoma cells, drug combinations, stronger effect = higher value
[8] = LFS_MB_1R medulloblastoma cell growth inhibition, synergistic combos for chromothripsis tumors, cisplatin or BGB combos (AID 1671452); settings: LFS_MB_1R medulloblastoma cells, stronger effect = higher value;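 note: cells exposed for 96 hours before readout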
[9] = HTB85 osteosarcoma cell growth inhibition, synergistic combos for chromothripsis tumors, BGB or cisplatin IC20 combos (AID 1671453); settings: HTB85 osteosarcoma cells, drug combinations, stronger effect = higher value;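 note: cells exposed for 96 hours before readout; 0% = vehicle DMSO and 100% = high DMSO killing control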
[10] = CRL2098 osteosarcoma cell growth inhibition, synergistic combos for chromothripsis tumors, BGB or cisplatin IC20 combos (AID 1671454); settings: CRL2098 osteosarcoma cells, drug combinations, stronger effect = higher value;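 note: cells exposed for 96 h before readout; 0% = vehicle DMSO and 100% = killing by high DMSO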
[11] = HD-MB03 medulloblastoma cell growth inhibition, synergistic combos for chromothripsis tumors, BGB or cisplatin IC20 combos (AID 1671455; in the data active = inhibition above about 83%;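 note: 0% = vehicle DMSO and 100% = high DMSO as cytotoxic control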); settings: HD-MB03 medulloblastoma cells, stronger effect = higher value
[12] = UWB1.289 ovarian carcinoma cell growth inhibition, synergistic combos for chromothripsis tumors, BGB or cisplatin combos (AID 1671456); settings: UWB1.289 ovarian carcinoma cells, stronger effect = higher value;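 note: cells exposed to compound for four days; 0% = vehicle DMSO and 100% = killing by high DMSO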
[13] = LFS_MB_2R medulloblastoma cell growth inhibition, synergistic combos for chromothripsis tumors, cisplatin combos (AID 1671457); settings: LFS_MB_2R medulloblastoma cells, stronger effect = higher value;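 note: cells exposed to compound for four days before readout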
[14] = MDA-MB-436 breast carcinoma cell growth inhibition, synergistic combos for chromothripsis tumors, BGB or cisplatin combos (AID 1671458; call rule not given here;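 note: cells exposed for 96 hours; 0% = vehicle DMSO and 100% = killing by high DMSO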); settings: MDA-MB-436 breast carcinoma growth inhibition, drug combinations, stronger effect = higher value
[15] = UWB1.289_BRCA1 ovarian cancer growth, cell-based, BGB or cisplatin combinations (AID 1671459); settings: UWB1.289 BRCA1 ovarian carcinoma, drug combinations, stronger effect = higher value
[16] = human astrocyte viability loss, single and combined drugs, cytotoxicity control for chromothriptic childhood tumor combination screen, cell-based, BGB or cisplatin IC20 combos (AID 1671460); settings: Human astrocytes, drug combinations, stronger effect = higher value;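 note: cells exposed to compounds for 96 hours before viability readout; 0% = vehicle and 100% = killing control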
[17] = growth inhibition of BT084 medulloblastoma cells, cell-based, ICGC_MB145, cisplatin and BGB IC40 combos (AID 1671461); settings: drug combinations, stronger effect = higher value;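 note: cells exposed to drugs for 96 hours; 0% = vehicle DMSO and 100% = high DMSO full killing control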
[18] = growth inhibition of RCMB18 medulloblastoma cells, cell-based, cisplatin and BGB IC40 combos (AID 1671462); settings: stronger effect = higher value;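 note: cells exposed to compound for four days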
[19] = growth inhibition of CRL1545 osteosarcoma cells, cell-based, cisplatin and BGB IC20 combos (AID 1671464); settings: stronger effect = higher value;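 note: cells exposed to compound for 96 hours before readout; 0% = vehicle DMSO and 100% = high DMSO killing control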
[20] = stronger effect = lower value, cell number ratio, induced over uninduced
[21] = measured here: relative caspase fold change +Dox/-Dox
[22] = measured here: total cells with miR-34 induction, stronger effect = lower value
[23] = measured here: total cells without miR-34 induction
[24] = MELAS cybrid survival, CellTiter-Glo 48 h, stronger effect = higher value
[25] = Rieske KO mouse fibroblast survival, CellTiter-Glo 72 h
[26] = measured here: combination with BGB IC40, at 0.05 µM
[27] = measured here: with BGB IC20 combination, at 0.5 µM
[28] = measured here: with cisplatin IC20 combination, at 0.5 µM
[29] = measured here: combination with cisplatin, at 0.5 µM
[30] = measured here: combination with cisplatin, at 5 µM

Compound: CC(C)(C)C(=O)OCOC(=O)[C@@H]1N2C(=O)[C@@H](N=CN3CCCCCC3)[C@H]2SC1(C)C
- survival [1]: 17.2 (inactive)
- parasite load remaining [2]: 86.3% (inactive)
- viability [2]: 108%
- fold change [3, 20]: 0.956 (inactive)
- fold change [3, 21]: 0.721
- cell count [3, 22]: 9610
- cell count [3, 23]: 10100
- z-score [4, 24]: 0.579 (inactive)
- z-score [4, 25]: -0.414

Compound: COc1ccccc1S(=O)(=O)Nc1ccc2c(c1)CN(C)C(=O)N2
- fold change [3, 20]: 1.02 (inactive)
- fold change [3, 21]: 0.364
- cell count [3, 22]: 6410
- cell count [3, 23]: 6310
- z-score [4, 24]: 0.202 (inactive)
- z-score [4, 25]: -0.445
- inhibition ([5]; at 0.5 µM, stronger effect = higher value): -27% (inactive)
- inhibition ([5]; measured here: combination with BGB IC20, at 0.005 µM): -35.7%
- inhibition ([5]; measured here: combination with BGB IC40, at 0.005 µM): -46.6%
- inhibition [5, 26]: -41.2%
- inhibition ([5]; measured here: combination with cisplatin, at 0.5 µM, stronger effect = higher value): -73.8%
- inhibition ([5]; measured here: combination with cisplatin, at 5 µM, stronger effect = higher value): 27.9%
- inhibition ([6]; BGB combo, at 5 µM): 10.4%
- inhibition ([6]; at 0.5 µM): -28.2% (inactive)
- inhibition ([6]; cisplatin combo, at 5 µM): 19.3%
- inhibition [6, 27]: -28.2%
- inhibition [6, 28]: -25.5%
- inhibition ([6]; single agent, at 5 µM): 26.1%
- inhibition ([7]; BGB IC20 combo, at 0.005 µM): 0.625%
- inhibition ([7]; BGB IC40 combo, at 0.005 µM): -32.2%
- inhibition ([7]; BGB IC40 combo, at 0.05 µM): 2.94%
- inhibition ([7]; at 0.5 µM): -27.9% (inactive)
- inhibition ([7]; cisplatin combo, at 0.05 µM): -1.96%
- inhibition ([7]; cisplatin combo, at 0.5 µM): -28%
- inhibition ([7]; cisplatin combo, at 5 µM): -22.2%
- inhibition ([7]; measured here: 5 uM single agent, at 5 µM): -15.3%
- inhibition ([8]; at 0.5 µM): -15.2% (inactive)
- inhibition [8, 26]: -24.6%
- inhibition [8, 29]: -10.4%
- inhibition [8, 30]: 42.8%
- inhibition ([9]; at 0.5 µM): -7.92% (inactive)
- inhibition ([9]; measured here: with BGB IC20, at 0.5 µM): 9.14%
- inhibition ([9]; measured here: with BGB IC20, at 5 µM): 38.2%
- inhibition ([9]; measured here: with cisplatin IC20, at 0.5 µM): -13.9%
- inhibition ([9]; measured here: with cisplatin IC20, at 5 µM): 31.4%
- inhibition ([9]; single agent, at 5 µM): 32.5%
- inhibition ([10]; at 0.5 µM): -31.4% (inactive)
- inhibition ([10]; measured here: combination with BGB at IC20, at 0.5 µM): 0.952%
- inhibition ([10]; measured here: combination with cisplatin at IC20, at 0.5 µM): -85.9%
- inhibition ([11]; at 0.5 µM): -5.44% (inactive)
- inhibition ([11]; measured here: combo with BGB at IC20, at 0.5 µM): -9.22%
- inhibition ([11]; measured here: combo with cisplatin at IC20, at 0.5 µM): -6.26%
- inhibition ([12]; at 0.5 µM): -14.3% (inactive)
- inhibition ([12]; measured here: inhibition with BGB combination, at 0.05 µM): -45%
- inhibition ([12]; measured here: inhibition with cisplatin combination, at 0.05 µM): -24.9%
- inhibition ([13]; at 0.5 µM): -17.7% (inactive)
- inhibition [13, 29]: -4.41%
- inhibition [13, 30]: 24.4%
- inhibition ([14]; at 0.5 µM): -11.9% (inactive)
- inhibition ([14]; measured here: BGB combination, at 0.5 µM): -2.15%
- inhibition ([14]; measured here: BGB combination, at 5 µM): -5.52%
- inhibition ([14]; measured here: cisplatin combination, at 0.5 µM): -32.4%
- inhibition ([14]; measured here: cisplatin combination, at 5 µM): -10.1%
- inhibition ([15]; BGB combination, concentration series, at 5 µM): 37.7%
- inhibition ([15]; at 0.5 µM): -12% (inactive)
- inhibition ([15]; cisplatin combination, concentration series, at 5 µM): 55.6%
- inhibition ([16]; at 0.5 µM): 9.7% (inactive)
- inhibition ([16]; measured here: combo with BGB IC20, at 0.5 µM): 13.1%
- inhibition ([16]; measured here: combo with cisplatin IC20, at 0.5 µM): 4.75%
- inhibition ([17]; at 0.5 µM): -13.5% (inactive)
- inhibition ([17]; cisplatin combination, at 0.5 µM): -9.06%
- inhibition ([17]; cisplatin combination, at 5 µM): 15.1%
- inhibition ([17]; measured here: BGB IC40 combination 0.05 uM, at 0.05 µM): -35.9%
- inhibition ([17]; single agent, at 5 µM): 28.1%
- inhibition ([18]; at 0.5 µM): -15.3% (inactive)
- inhibition ([18]; cisplatin combo, at 5 µM): 7.58%
- inhibition ([18]; measured here: BGB IC40 combination, at 0.05 µM): -26.3%
- inhibition [18, 29]: -32.4%
- inhibition ([18]; single agent, at 5 µM): 7.98%
- inhibition ([19]; at 0.5 µM): -26.6% (inactive)
- inhibition [19, 27]: -39.9%
- inhibition [19, 28]: -21.9%
- inhibition ([19]; single agent, at 0.05 µM): -32%
- inhibition ([19]; single agent, at 5 µM): 6.08%
